Data as given in PubChem BioAssay (NCATS).
Results filed as inconclusive are left out. A number with no mark means an inactive call. Calls of active or inactive are those of the source. Calls come from the whole dose curve; as a rule, active = well fitted inhibition curve with a large enough effect; inconclusive = small, poorly fitted or top-dose-only effect; inactive = no such curve, though single readings can be large or run the other way.

test system: Zika virus NS2B-NS3 protease (unlinked complex); test: Primary screen GU Rhodamine qHTS for Zika virus inhibitors: Unlinked NS2B-NS3 protease assay (AID 1347159); conditions: Recombinant ZIKV NS2B-NS3 protease, Rhodamine110 substrate fluorescence; series mostly up to 107 µM; activity change, negative = inhibition: at the top concentration; note: nearly all actives have a fitted effect of over 60% in size
Method in brief: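 Enzyme 25 nM in Tris-HCl pH 8.0 + 0.01% Tween 20; compounds up to 114 microM, 15 min RT dark; + Rhod110 substrate 1.5 microM; read t0 and 15 min; delta fluorescence → % inhibition → 4-parameter Hill fit.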
% is set by controls: 0 for no effect and ±100 for the full control effect; potency is the fitted concentration of half-maximal effect.

| SMILES | activity change, negative = inhibition | Potency |
| --- | --- | --- |
| CC(C)NCCCn1c(Sc2cc3c(cc2I)OCO3)nc2c(N)ncnc21 | 3.4% |  |
| C=C1C(=O)OC2/C=C(\CO)CC/C=C(\C=O)C(OC)C(OC(=O)C(C)CC)C12 (centres undefined) | -24.6% [at 57.1 µM] |  |
| CCO[C@H]1CN(C2CCC(O)(c3ccc4c(c3)OCO4)CC2)C[C@@H]1NC(=O)CNC(=O)c1cccc(C(F)(F)F)c1 (some centres undefined) | 31.1% |  |
| CC(C)(C[C@@](O)(Cc1cc2ccncc2[nH]1)C(F)(F)F)c1cc(F)ccc1O | 95.6% |  |
| CCc1cc2c(cc1CC)CC(NCC(O)c1ccc(O)c3[nH]c(=O)ccc13)C2 (centres undefined) | 59% |  |
| CCOC(=O)N1c2ccc(C(F)(F)F)cc2C(N(Cc2cc(C(F)(F)F)cc(C(F)(F)F)c2)C(=O)OC)CC1CC (centres undefined) | -23.5% |  |
| CN1CCN(c2ccc(-c3cccc(CN4CCOCC4)c3)cc2NC(=O)c2c[nH]c(=O)cc2C(F)(F)F)CC1 | -18.4% |  |
| C=CC(C)(O)CC/C=C(\C)C(=O)OC1C(O)C(CO)OC(OC(=O)C23CCC(C)(C)CC2C2=CCC4C5(C)CCC(OC6OC(COC7OCC(OC(C)=O)C(O)C7OC7OC(COC(C)=O)C(O)C(O)C7OC(C)=O)C(O)C(O)C6OC6OCC(O)C(O)C6O)C(C)(C)C5CCC4(C)C2(C)C(O)C3O)C1OC1OCC(OC2OCC(O)C(OC3OCC(O)C(O)C3O)C2O)C(O)C1O (centres undefined) | 23.6% [at 19.1 µM] |  |
| O=C1Nc2ccccc2-c2nc3ccccc3c(=O)n2-c2c(O)cccc21 | -15.1% |  |
| CC1(C)OC[C@H](NC(=O)Nc2ccc(Br)cc2Br)[C@H](c2ccccc2)O1 | 1.69% |  |
| CNC(=O)c1cc(Oc2ccc(NC(=O)c3cccc(C(F)(F)F)c3)cc2)ccn1 | 4.26% |  |
| O=S(=O)(NCc1cccc2ccccc12)c1cc(Cl)c(Oc2cccc(N3CCNCC3)c2)s1 | 205% |  |
| NC(N)=NC(=O)c1cnn(-c2cccc3ncccc23)c1C1CC1 | 10.7% |  |
| NCC(CNc1nc(Nc2cccc(NC(=O)N3CCCC3)c2)ncc1I)C(=O)c1cccs1 (centres undefined) | 53.8% |  |
| Cc1nc2c(C(F)(F)F)cccc2nc1-c1ccc(-c2cccc(S(C)(=O)=O)c2)cc1 | 2.36% |  |
| Cc1cc2c(N3CCCC3)nc(N3CCCC3)nc2n1C | -9.16% |  |
| CC(=O)OC(C)(C)/C=C/C(=O)[C@](C)(O)[C@H]1C(O)C[C@@]2(C)[C@@H]3CC=C4[C@@H](C=C(O[C@@H]5O[C@H](CO)[C@@H](O)[C@H](O)[C@H]5O)C(=O)C4(C)C)[C@]3(C)C(=O)C[C@]12C (some centres undefined) | 11.4% [at 32.5 µM] |  |
| O=C(NO)c1cnc(N2CCN(S(=O)(=O)c3ccc4ccccc4c3)CC2)nc1 | 0% [at 57.1 µM] |  |
| COc1ccc(NC(=O)C2C[C@H](C)CC[C@H]2C(C)C)cc1 (some centres undefined) | 70% |  |
| C#CCCCn1cc(-c2cccc3c2N[C@H](C)CC(=O)N3)cn1 | 17.5% |  |

| SMILES | activity change, negative = inhibition | Potency |
| --- | --- | --- |
| CCC/C=C\C=C/CCc1cc(O)c([C@@H]2O[C@H](CO)[C@@H](O)[C@H](O)[C@H]2O)c(O)c1C(=O)OC | 13.3% [at 57.1 µM] |  |
| CC(C)(C)OC(=O)c1ncn2c1C(C)(C)Nc1ccccc1-2 | 5.07% |  |
| O=C(NCCCN1CCOCC1)c1cnn2c(-c3ccccc3)cc(-c3ccccc3)nc12 | 30.7% |  |
| O=C(Nc1ccccc1)N1CCC(Cc2cnc3ccccc3c2)CC1 | -14.2% |  |
| COc1c(F)cccc1C(=O)N1C[C@@H](C)CC[C@H]1CNc1ccc(Br)cn1 | -12.1% |  |
| C=C1CC2[C@@]3(C)C=CC(=O)C(C)(C)C3=C(O)C(=O)[C@@]2(C)C2(C(=O)OC)C(=O)C(C)OC(=O)[C@@]12C (some centres undefined) | 13.3% [at 57.1 µM] |  |
| CC(C)C[C@@H](C(=O)N[C@@H](Cc1ccc(OCc2ccccc2)cc1)C(=O)NC(C)(C)C)N(C)Cc1ccc(C(C)(C)C)cc1 | 24.6% |  |
| CC(C)(C)c1ccc(-c2nc3c(N4CCN(Cc5ccc6nccnc6c5)CC4)cccc3[nH]2)cc1 | 29.3% |  |
| O=C(Cc1c(F)cccc1F)Nc1cc(OCc2ccc(Cl)cc2)ccn1 | -20.2% |  |
| C=C1CO[C@@]2(O[C@H]3CC4C5CC=C6C[C@@H](O)C[C@@H](O[C@@H]7OC[C@H](O)[C@H](O[C@@H]8OC[C@@H](O)[C@H](O)[C@H]8O)[C@H]7O[C@@H]7O[C@@H](C)[C@H](OC(C)=O)[C@@H](OC(C)=O)[C@H]7OC(C)=O)[C@]6(C)C5CC[C@]4(C)[C@@H]3[C@@H]2C)[C@@H](O)[C@H]1OC1OC(C)C(O)C(O)C1O (some centres undefined) | -10.8% [at 19.1 µM] |  |
| CCC(C)CNCC(=O)N1CCc2sccc2C1COc1cccc(C)c1 (centres undefined) | 44.7% |  |
| C[C@@H](NC(=O)C(=O)c1c[nH]c2ccc([N+](=O)[O-])cc12)c1ccccc1 | -11.5% |  |
| COc1ccc(-c2cnc3c(-c4cccc5ncccc45)cnn3c2)cc1 | 2.83% |  |
| CC(=O)OC(C)(C)/C=C/C(=O)C(C)(O)C1C(O)CC2(C)C3CC=C(C(C)(C)C(=O)O)C(CC(=O)O)C3(C)C(=O)CC12C (centres undefined) | 18.9% [at 32.5 µM] |  |
| O=C(NO)c1ccc(CC(=O)N(CCO)c2ccccc2)cc1 | 2.74% |  |
| O=C(NC1CCN(CCCCC2(C(=O)NCC(F)(F)F)c3ccccc3-c3ccccc32)CC1)c1ccccc1-c1ccc(C(F)(F)F)cc1 | 171% |  |
| CN(C)C(=O)Nc1cccc(-c2ccc(N(C)C)cc2)c1 | -1.5% |  |
| Cc1cc(NC(=O)NCCN2CCC(O)(Cc3ccccc3)CC2)c2ccccc2n1 | 12.6% |  |
| O=C(Nc1cccc(C(F)(F)F)c1)Nc1ccc(Br)cc1-c1nn[nH]n1 |  | 3.16 µM (active) |
